Source: PubChem BioAssay (NCATS)
Inconclusive results are not listed. A call without a number means that no potency is given here. Calls of active or inactive are those of the source. The call rests on the fitted dose curve; in most records, active means well fitted inhibition curve with a large enough effect; inconclusive means small, poorly fitted or top-dose-only effect; inactive means flat fitted curve, though single readings scatter.

target: Ubiquitin carboxyl-terminal hydrolase 1 (Homo sapiens) (UniProt O94782); test: Inhibitors of USP1/UAF1: Pilot qHTS (AID 504865); conditions: purified USP1/UAF1, Ub-rhodamine cleavage fluorescence; series mostly up to 114 µM; further: nearly all actives have a fitted effect of over 35% in size;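 on activity change, negative = inhibition: rhodamine fluorescence freed from ubiquitin-rhodamine substrate followed over time; top concentration of the series differs between compounds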
Source text: Deubiquitinating enzymes (DUBs) are a class of enzymes that can cleave isopeptide bond formed between the C-terminal carboxylate of ubiquitin and a lysine side-chain amino group on the target protein. Among them, ubiquitin specific proteases (USPs) constitute the largest DUB family. Human USPs are emerging as promising targets for pharmacological intervention because of their connection to a number of human diseases, including prostate, colon and breast cancer (1, 2), pediatric acute lymphoblastic leukemia (3), and familial cylindromatosis (4). The advantage of inhibiting USPs lies in the potential specificity of therapeutic intervention that can lead to better efficacy and reduce nonspecific side effects.
In a collaboration between the University of Delaware and the NIH Chemical Genomics Center, a high-throughput screen assay was developed to screen for USP1/UAF1 inhibitors. This miniaturized assay has a fluorescent read-out and is used to screen the NIH Molecular Libraries Small Molecule Repository (MLSMR) in order to identify a small molecule that inhibits USP1.
NIH Chemical Genomics Center [NCGC]
NIH Molecular Libraries Probe Centers Network [MLPCN]
Assay Submitter (PI): Zhihao Zhuang, University of Delaware
1. Priolo, C., et al. (2006) The isopeptidase USP2a protects human prostate cancer from apoptosis. Cancer Res 66, 8625-8632
2. Popov, N., et al. (2007) The ubiquitin-specific protease USP28 is required for MYC stability. Nat Cell Biol 9, 765-774
3. De Pitta, C., et al. (2005) A leukemia-enriched cDNA microarray platform identifies new transcripts with relevance to the biology of pediatric acute lymphoblastic leukemia. Haematologica 90, 890-898
4. Kovalenko, A., et al. (2003) The tumour suppressor CYLD negatively regulates NF-kappaB signalling by deubiquitination. Nature 424, 801-805
3 microliters of reagents (buffer in columns 3 and 4 as negative control and 1nM USP1/UAF1 complex in columns 1, 2, and 5-48) are dispensed into Greiner black solid bottom 1536-well assay plates. Compounds are then transferred via Kalypsys pin tool equipped with 1536-pin array (10nl slotted pins, V&P Scientific, San Diego, CA). Following an incubation step of 15 min at room temperature, 1ul of Ub-Rho substrate (150nM final concentration) is added to initiate the reaction. The plates are immediately centrifuged at 1000 rpm for 15 seconds, and subsequently transferred to a ViewLux high-throughput CCD imager (PerkinElmer) wherein kinetic measurements of fluorescence are acquired using 480 nm excitation/540 nm emission filter set (6 reads every 60 seconds, see Table 1). All reagents are diluted in an assay buffer consisting of 50mM HEPES (pH 7.8), 0.5mM EDTA, 0.1 mg/ml BSA, 1mM TCEP, and 0.01% Tween-20.
Potency means the concentration at half of the fitted maximal effect.

Chain of Ubiquitin carboxyl-terminal hydrolase 1 (Homo sapiens) (O94782 whole entry, looked up): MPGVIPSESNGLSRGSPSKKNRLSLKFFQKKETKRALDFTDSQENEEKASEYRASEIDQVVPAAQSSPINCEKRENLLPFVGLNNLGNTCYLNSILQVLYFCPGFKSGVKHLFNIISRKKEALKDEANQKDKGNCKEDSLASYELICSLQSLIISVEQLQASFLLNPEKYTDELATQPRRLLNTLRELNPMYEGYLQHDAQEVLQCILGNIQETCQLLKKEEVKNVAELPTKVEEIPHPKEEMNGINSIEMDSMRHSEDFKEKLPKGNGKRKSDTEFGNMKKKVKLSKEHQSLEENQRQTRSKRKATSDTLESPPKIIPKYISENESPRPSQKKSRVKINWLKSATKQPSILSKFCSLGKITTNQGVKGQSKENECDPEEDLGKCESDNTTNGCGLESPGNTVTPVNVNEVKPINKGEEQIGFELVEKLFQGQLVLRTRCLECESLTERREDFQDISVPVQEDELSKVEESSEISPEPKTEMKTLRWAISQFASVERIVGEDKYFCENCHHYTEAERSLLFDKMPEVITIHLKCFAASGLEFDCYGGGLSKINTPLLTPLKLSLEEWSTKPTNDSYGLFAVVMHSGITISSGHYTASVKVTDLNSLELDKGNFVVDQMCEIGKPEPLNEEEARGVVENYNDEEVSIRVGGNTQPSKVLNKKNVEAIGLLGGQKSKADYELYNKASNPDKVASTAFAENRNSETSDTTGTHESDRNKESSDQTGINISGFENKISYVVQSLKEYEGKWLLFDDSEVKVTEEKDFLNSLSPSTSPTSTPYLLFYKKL

Question: How did the Potency turn out when `CC1(C)SC2[C@@H](N=CN3CCCCCC3)C(=O)N2[C@H]1C(=O)O` (stereo not given in full) was run?
Answer: Its Potency is “inactive”.

Question: With `CC1(C)C2CC[C@]1(C)[C@@H](O)C2` as the compound, how does the Potency read?
Answer: Its Potency is “inactive”.

Question: How did the Potency turn out when `OCC1O[C@H](O[C@H]2C(O)C(O)C(O)O[C@@H]2CO)C(O)C(O)C1O` (stereo not given in full) was run?
Answer: The Potency was “inactive”.

Question: `OCCN1CC(O)C(O)C(O)C1CO` (stereo not given) was tested. Which Potency did it give?
Answer: Its Potency is “inactive”.

Question: With `C[C@H](CN1c2ccccc2Sc2cccnc21)N(C)C` as the compound, how does the Potency read?
Answer: The Potency was “inactive”.

Question: `C[C@H](O)[C@@H]1C(=O)N2C(C(=O)O)=C(SCCN=CN)C[C@@H]12` was tested. Which Potency did it give?
Answer: Its Potency is “inactive”.

Question: Which Potency does the source give for `NC(C(=O)O)c1ccc(O)cc1` (stereo not given) here?
Answer: Its Potency is “inactive”.

Question: With `CCCCCCCCN[C@@H](C)[C@H](O)c1ccc(SC(C)C)cc1` as the compound, how does the Potency read?
Answer: The Potency was “inactive”.

Question: With `Cc1ccccc1N1C(=O)c2cc(N)ccc2N/C1=C\F` as the compound, how does the Potency read?
Answer: The Potency was “inactive”.

Question: Which Potency does the source give for `C=C1C(=O)O[C@@H]2[C@@H]1CC/C(C)=C\CC[C@@]1(C)O[C@H]21` here?
Answer: Its Potency is “inactive”.

Question: How did the Potency turn out when `COc1cccc2c1C(=O)c1c(O)c3c(c(O)c1C2=O)C[C@](O)(C(C)=O)C[C@H]3O[C@@H]1C[C@H](N)[C@H](O)[C@H](C)O1` was run?
Answer: Its Potency is 31.6 µM (active).

Question: Which Potency does the source give for `CCCCCOC(=O)Nc1nc(=O)n(C2O[C@H](C)[C@@H](O)[C@@H]2O)cc1F` (stereo not given in full) here?
Answer: Its Potency is “inactive”.

Question: Which Potency does the source give for `C=C1NC(=O)c2cc(CN(C)c3ccc(C(=O)N[C@@H](CCC(=O)O)C(=O)O)s3)ccc2N1` here?
Answer: The Potency was “inactive”.

Question: For `Cc1ccc(S(=O)(=O)NC(=O)NC(C)Cc2ccccc2)cc1` (stereo not given), which Potency is on record?
Answer: Its Potency is “inactive”.

Question: Which activity change, negative = inhibition does the source give for `O=C(O)c1ccccc1-c1c2ccc(=O)cc-2oc2cc(O)ccc12` here?
Answer: Its activity change, negative = inhibition is -94.3% [at 11.4 µM] (inactive).

Question: How did the Potency turn out when `C/C1=C2/[N-]C(C(CC(N)=O)[C@@]2(C)CCC(=O)NCC(C)OP(=O)([O-])O[C@H]2[C@@H](O)[C@@H](n3cnc4cc(C)c(C)cc43)O[C@@H]2CO)[C@]2(C)N=C(/C(C)=C3N=C(/C=C4N=C1C(CCC(N)=O)C\4(C)C)[C@@H](CCC(N)=O)[C@]\3(C)CC(N)=O)[C@@H](CCC(N)=O)[C@]2(C)CC(N)=O.CC(=O)O.[Co]` (stereo not given in full) was run?
Answer: Its Potency is 56.2 µM (active).

Question: How did the Potency turn out when `O=[N+]([O-])O[C@H]1CO[C@H]2[C@@H]1OC[C@H]2O` was run?
Answer: The Potency was “inactive”.

Question: For `CC[C@@H]1/C=C(\C)C[C@H](C)C[C@H](OC)[C@H]2O[C@@](O)(C(=O)C(=O)N3CCCC[C@H]3C(=O)O[C@H](/C(C)=C/[C@@H]3CC[C@H](Cl)[C@H](OC)C3)[C@H](C)[C@@H](O)CC1=O)[C@H](C)C[C@@H]2OC`, which Potency is on record?
Answer: The Potency was “inactive”.

Question: With `COc1ccc(S(=O)(=O)N2c3ccc(Cl)cc3[C@](O)(c3ccccc3Cl)[C@@H]2C(=O)N2CCC[C@H]2C(N)=O)cc1OC` as the compound, how does the Potency read?
Answer: Its Potency is “inactive”.

Question: Which Potency does the source give for `C=C(CC[C@@H](C)[C@H]1CCC2[C@]1(C)CC[C@]13C[C@@]14CCC(OC(=O)/C=C/c1ccc(O)c(OC)c1)C(C)(C)[C@@H]4CC[C@@]23C)C(C)C` (stereo not given in full) here?
Answer: Its Potency is “inactive”.

Question: With `CC(=O)OCC1=C(C(=O)O)N2C(=O)C(NC(=O)CSc3ccncc3)[C@@H]2SC1` (stereo not given in full) as the compound, how does the Potency read?
Answer: The Potency was “inactive”.

Question: `CC(O)C(N)C(=O)O` (stereo not given) was tested. Which Potency did it give?
Answer: Its Potency is “inactive”.

Question: With `C[N+]12CCCC[C@@H]1CCC(=C(c1cccs1)c1cccs1)C2` (stereo not given in full) as the compound, how does the Potency read?
Answer: Its Potency is “inactive”.

Question: Which Potency does the source give for `CC[C@@]1(O)CC2CN(CCc3c([nH]c4ccccc34)[C@](C(=O)OC)(c3cc4c(cc3OC)N(C)C3[C@@](O)(C(=O)OC)C(OC(C)=O)[C@]5(CC)C=CCN6CC[C@@]43C65)C2)C1` (stereo not given in full) here?
Answer: Its Potency is “inactive”.

Question: How did the Potency turn out when `OCC1OC(O)C(O)C(O)C1O` (stereo not given) was run?
Answer: The Potency was “inactive”.

Question: How did the Potency turn out when `CCCC[C@H]1C(=O)N(c2ccccc2)N(c2ccc(O)cc2)C1=O` was run?
Answer: The Potency was “inactive”.

Question: With `CO/N=C(/C(=O)N[C@@H]1C(=O)N2C(C(=O)O)=C(CSc3cnns3)CS[C@H]12)c1csc(N)n1` as the compound, how does the Potency read?
Answer: Its Potency is “inactive”.

Question: Which Potency does the source give for `O=C1CC[C@H](C(=O)N[C@@H]2C[C@H]2c2ccccc2)N1` here?
Answer: The Potency was “inactive”.

Question: `CNC1=CN(O)C(c2ccccc2)=c2cc(Cl)ccc2=N1` was tested. Which Potency did it give?
Answer: Its Potency is “inactive”.

Question: `C[C@H]1[C@@H](OC(=O)CCC(=O)O)OC2OC3(C)CC[C@H]4[C@H](C)CC[C@@H]1[C@@]24OO3` (stereo not given in full) was tested. Which Potency did it give?
Answer: The Potency was “inactive”.

Question: For `OCC1O[C@H](Oc2ccc(O)cc2)C(O)C(O)C1O` (stereo not given in full), which Potency is on record?
Answer: Its Potency is “inactive”.

Question: With `CC1(C)OC[C@@H]2O[C@@]3(C(=O)O)OC(C)(C)O[C@@H]3[C@@H]2O1` as the compound, how does the Potency read?
Answer: The Potency was “inactive”.

Question: `C=C1[C@@H]2CC[C@H](C2)C1(C)C` was tested. Which Potency did it give?
Answer: Its Potency is “inactive”.

Question: Which Potency does the source give for `CN(CCc1ccc(Cl)c(Cl)c1)CCN1CCCCCC1` here?
Answer: The Potency was “inactive”.

Question: For `Cc1cn([C@H]2CC(F)[C@@H](CO)O2)c(=O)[nH]c1=O` (stereo not given in full), which Potency is on record?
Answer: The Potency was “inactive”.

Question: With `C=C1N[C@]2(C(=O)COC(C)=O)[C@@H](C[C@H]3[C@@H]4CCC5=CC(=O)C=C[C@]5(C)[C@H]4[C@@H](O)C[C@@]32C)O1` as the compound, how does the Potency read?
Answer: The Potency was “inactive”.

Question: For `C#C[C@@]1(O)CC[C@@H]2[C@H]3CCC4=C/C(=N\O)CC[C@H]4[C@@H]3CC[C@]21CC`, which Potency is on record?
Answer: The Potency was “inactive”.

Question: How did the Potency turn out when `COC(c1ccccc1)(c1ccccc1)C(Oc1nc(C)cc(C)n1)C(=O)O` (stereo not given) was run?
Answer: The Potency was “inactive”.

Question: With `O=C1[C@@H]2C[C@@H]3C[C@H]1C[C@@](O)(C3)C2` as the compound, how does the Potency read?
Answer: The Potency was “inactive”.

Question: `CC1CN(c2c(F)c(N)c3c(=O)c(C(=O)O)cn(C4CC4)c3c2F)CC(C)N1` (stereo not given) was tested. Which Potency did it give?
Answer: Its Potency is “inactive”.
